Data reported in PubChem BioAssay AID1159580 (chemical genetic matrix, 2015).
Values joined by “and” are separate entries in the source; they are usually repeats but may differ in a detail not shown here. Equal values may be shown once. In all, about 5,500 compounds went through this assay and about 2,000 (36%) were called active. Another 18% or so got no clear call; they are omitted. Cut-off read from the data, not from the text of the source: active = normalized growth mostly below about 0.91 (no sharp cut-off); inconclusive = no clear call, values can overlap the other calls; inactive = mostly above about 0.92. Some of the results follow.

Assay: chemical genetic growth profiling, strain panel (AID 1159580);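 note: tested at 20 µM; growth read once vehicle control cultures reached saturation at 30 °C; 1 = growth at the plate median or of vehicle wells; lower values mean less growth of the strain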
Details: S. cerevisiae deletion strains, growth OD

Measured: normalized growth

Oc1c(Cl)cc(Cl)c2cccnc12
active: locus YAL013W, strain DEP1, stronger effect = lower value 0.0554 | locus YAL021C, strain ccr4, stronger effect = lower value 0.0642 | locus YAL026C, strain drs2, stronger effect = lower value 0.0607 | locus YAL030W, strain snc1, stronger effect = lower value 0.0606 | locus YBL061C, strain skt5, stronger effect = lower value 0.0718 | locus YBR009C, strain hhf1, stronger effect = lower value 0.0665 | locus YBR021W, strain FUR4, stronger effect = lower value 0.0914 | locus YBR023C, strain chs3, stronger effect = lower value 0.0713 | locus YBR171W, strain sec66, stronger effect = lower value 0.083 | locus YBR229C, strain ROT2, stronger effect = lower value 0.0477 | locus YBR231C, strain swc5, stronger effect = lower value 0.0819 | locus YBR279W, strain paf1, stronger effect = lower value 0.064 | locus YCL011C, strain gbp2, stronger effect = lower value 0.0637 | locus YCL016C, strain dcc1, stronger effect = lower value 0.0656 | locus YCL029C, strain bik1, stronger effect = lower value 0.0628 | locus YCL061C, strain MRC1, stronger effect = lower value 0.0645 | locus YCL069W, strain vba3, stronger effect = lower value 0.0656 | locus YCR088W, strain abp1, stronger effect = lower value 0.0623 | locus YDL005C, strain med2, stronger effect = lower value 0.0757 | locus YDL035C, strain GPR1, stronger effect = lower value 0.0525 | locus YDL040C, strain nat1, stronger effect = lower value 0.0611 | locus YDL074C, strain BRE1, stronger effect = lower value 0.0827 | locus YDL101C, strain DUN1, stronger effect = lower value 0.0602 | locus YDL134C, strain PPH21, stronger effect = lower value 0.0491 | locus YDL185W, strain tfp1, stronger effect = lower value 0.0641 | locus YDL192W, strain arf1, stronger effect = lower value 0.0659 | locus YDR001C, strain nth1, stronger effect = lower value 0.0589 | locus YDR069C, strain doa4, stronger effect = lower value 0.0663 | locus YDR101C, strain arx1, stronger effect = lower value 0.0587 | locus YDR137W, strain rgp1, stronger effect = lower value 0.113 | locus YDR150W, strain NUM1, stronger effect = lower value 0.0572 | locus YDR159W, strain sac3, stronger effect = lower value 0.0885 | locus YDR162C, strain NBP2, stronger effect = lower value 0.0476 | locus YDR195W, strain ref2 0.117 | locus YDR297W, strain sur2, stronger effect = lower value 0.067 | locus YDR318W, strain mcm21, stronger effect = lower value 0.0673 | locus YDR334W, strain swr1, stronger effect = lower value 0.0629 | locus YDR335W, strain msn5, stronger effect = lower value 0.0654 | locus YDR388W, stronger effect = lower value 0.0609 | locus YDR392W, strain spt3, stronger effect = lower value 0.0726 | locus YDR502C, strain sam2, stronger effect = lower value 0.0656 | locus YEL003W, strain gim4, stronger effect = lower value 0.0637 | locus YEL037C, strain rad23, stronger effect = lower value 0.0639 | locus YEL061C, strain CIN8 (second series), stronger effect = lower value 0.0636 | locus YEL061C, strain CIN8, stronger effect = lower value 0.0482 | locus YER015W, strain faa2, stronger effect = lower value 0.0692 | locus YER016W, strain bim1, stronger effect = lower value 0.0695 | locus YER110C, stronger effect = lower value 0.08 | locus YER111C, strain swi4, stronger effect = lower value 0.0742 | locus YER155C, strain BEM2 (second series), stronger effect = lower value 0.0894 | locus YER155C, strain BEM2, stronger effect = lower value 0.0642 | locus YER167W, strain BCK2, stronger effect = lower value 0.0516 | locus YFR010W, strain ubp6, stronger effect = lower value 0.0659 | locus YGL078C, strain dbp3, stronger effect = lower value 0.0639 | locus YGL086W, strain mad1, stronger effect = lower value 0.0594 | locus YGL167C, strain pmr1, stronger effect = lower value 0.0827 | locus YGL173C, strain kem1, stronger effect = lower value 0.076 | locus YGL227W, strain vid30, stronger effect = lower value 0.0665 | locus YGL240W, strain doc1, stronger effect = lower value 0.0841 | locus YGL248W, strain PDE1, stronger effect = lower value 0.0454 | locus YGL253W, strain hxk2, stronger effect = lower value 0.0551 | locus YGR078C, strain PAC10, stronger effect = lower value 0.0521 | locus YGR135W, strain pre9, stronger effect = lower value 0.0748 | locus YGR229C, strain SMI1, stronger effect = lower value 0.0589 | locus YGR252W, strain gcn5, stronger effect = lower value 0.158 | locus YHR013C, strain ard1, stronger effect = lower value 0.111 | locus YHR027C, strain rpn1, stronger effect = lower value 0.0681 | locus YHR030C, strain SLT2, stronger effect = lower value 0.0506 and 0.116 | locus YHR079C, strain IRE1 (second series), stronger effect = lower value 0.0598 | locus YHR079C, strain IRE1, stronger effect = lower value 0.119 | locus YHR094C, strain hxt1, stronger effect = lower value 0.0629 | locus YHR129C, strain ARP1, stronger effect = lower value 0.0524 | locus YHR142W, strain chs7, stronger effect = lower value 0.0684 | locus YHR200W, strain rpn10, stronger effect = lower value 0.066 | locus YIL066C, strain RNR3, stronger effect = lower value 0.0479 | locus YIL073C, strain SPO22, stronger effect = lower value 0.128 | locus YIL125W, strain kgd1, stronger effect = lower value 0.0656 | locus YIR030C, strain dcg1, stronger effect = lower value 0.0607 | locus YJL092W, strain hpr5, stronger effect = lower value 0.0625 | locus YJL095W, strain BCK1 (second series), stronger effect = lower value 0.0621 | locus YJL095W, strain BCK1, stronger effect = lower value 0.0584 and 0.118 | locus YJL115W, strain asf1, stronger effect = lower value 0.0757 | locus YJL129C, strain trk1, stronger effect = lower value 0.089 | locus YJL134W, strain LCB3, stronger effect = lower value 0.0493 | locus YJL154C, strain vps35, stronger effect = lower value 0.0617 | locus YJL164C, strain tpk1, stronger effect = lower value 0.062 | locus YJL166W, strain qcr8, stronger effect = lower value 0.0623 | locus YJL168C, strain set2, stronger effect = lower value 0.0626 | locus YJL187C, strain SWE1 (second series), stronger effect = lower value 0.0481 | locus YJL187C, strain SWE1, stronger effect = lower value 0.0669 | locus YJR043C, strain POL32, stronger effect = lower value 0.0614
